# Most compounds without a hit are left out; they make up all but 21% or so of the library.
# D3 antag – antagonists of human D3 dopamine receptor; D3R cells, DiscoveRx beta-arrestin luminescence, antagonist mode; hits give low values; max response, negative = inhibition, %; actives 2.5% (n = 360,000); in the data active = max response below about -50%; inconclusive = no clear call, values can overlap the other calls; note: % is set by controls: 0 for no effect and ±100 for the full control effect
#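 Cells expressing the human receptor were seeded at 1500 cells/well, incubated overnight at 37 degrees C in 5% CO2, then exposed to library compounds with dopamine controls for 90 minutes at 37 degrees C before luminescent detection.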
# IL-1B inflam inh – inflammasome signaling inhibition, IL-1 beta readout; THP-1 LPS/ATP IL-1B secretion, AlphaLISA, 16 h; hits give low values; activity change, % at 57.5 µM; actives 4.7% (n = 360,000); in the data active = activity change below about -50%; inconclusive = mostly about -30% to -49%; note: % is set by controls: 0 for no effect and ±100 for the full control effect
#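 Secreted IL-1B measured by AlphaLISA bead assay after 16 h compound exposure of THP-1 cells; compounds (final up to 57.5 uM) added 1 h before LPS (250 ng/mL) and ATP (1.25 mM) stimulation; lower signal means less secretion.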
# DRD3 agonist – D3 dopamine receptor (human) agonism | P35462 | AID 652048 | D3R DiscoveRx beta-arrestin cells, luminescence, 90 min | actives 0.58% (n = 410,000) | max activation, %; in the data active = max activation above about 30%; note: 0% is about no effect
#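 Cells at 1500/well, incubated overnight, then treated with pinned compounds (dopamine as control) for 90 min at 37 degrees C. DiscoveRx reagent added for 30 - 60 minutes at room temperature; luminescence read.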
# DT40 TDP1 no CPT – qHTS for Inhibitors of human tyrosyl-DNA phosphodiesterase 1 (TDP1): qHTS in cells in absence of CPT. actives 15% (n = 420,000). Potency, µM (highest dose often 46.2 µM), for inactives: top-dose activity change, negative = growth inhibition, hits mostly inhibitors. AID 686978, 2013. DT40 Tdp1-/- hTDP1 cells, no CPT, ATP luminescence, 48 h; note: potency is the fitted concentration of half-maximal effect; % is set by controls: 0 for no effect and ±100 for the full control effect; nearly all actives have a fitted effect of over 55% in size
#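 Growth of hTDP1-complemented DT40 Tdp1-knockout cells is measured by ATP luminescence after at least 48 hr compound exposure at 37 °C, with DMSO substituting for the 20 nM CPT used in the parallel screen.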
# TDP1 cell CPT – growth inhibition of DT40 Tdp1-/-;hTDP1 cells with camptothecin (screen for TDP1 inhibitors); chicken DT40 Tdp1-/-;hTDP1 cells + 20 nM CPT, ATP luminescence, 48 h; Potency, µM (series often up to 46.2 µM), without a hit: at the highest dose activity change, negative = growth inhibition, actives largely listed as inhibitors; actives 12% (n = 420,000); AID 686979; note: potency is the fitted concentration of half-maximal effect; % is set by controls: 0 for no effect and ±100 for the full control effect; nearly all actives have a fitted effect of over 55% in size
#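 Chicken DT40 Tdp1-/- cells stably complemented with human TDP1 were seeded at 400 cells/well in medium containing 20 nM camptothecin, exposed to pin-transferred compounds, and grown at 37 °C for at least 48 hr. Viability was read as ATP luminescence.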
# ClpP mod – qHTS Assay for Activators of ClpP; AID 651965, 2013; purified B. subtilis ClpP, FRET peptide cleavage, 20 min; actives 1.9% (n = 340,000); Potency, µM (top dose mostly 57.5 µM), for the others: top-dose activity change, negative = active; ATP-dependent Clp protease proteolytic subunit (Bacillus subtilis (strain 168)), P80244; active = well fitted falling curve with a large enough effect; inconclusive = small, poorly fitted or top-dose-only effect; inactive = no such curve, though single readings can be large or run the other way; note: potency is the fitted concentration of half-maximal effect; the source files actives as falling curves though it sought activators and does not explain the sign; nearly all actives have a fitted effect of over 65% in size
# Target sequence (P80244 whole entry, looked up): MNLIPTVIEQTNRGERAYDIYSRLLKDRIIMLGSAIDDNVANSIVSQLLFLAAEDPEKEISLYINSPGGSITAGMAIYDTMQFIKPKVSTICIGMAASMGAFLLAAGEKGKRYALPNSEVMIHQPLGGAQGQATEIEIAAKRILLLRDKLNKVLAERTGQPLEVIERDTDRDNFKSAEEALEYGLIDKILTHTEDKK
#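 ClpP 10 microg/mL final, pH 8 Tris/KCl buffer with BSA, glycerol, Tween-20; compound pinned in; FRET-FV substrate; RT 20 min; Ex320/Em430; ΔFRET vs ADEP 5.8 microM, DMSO, no enzyme.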
# Numbers without * were called inactive; u = inconclusive; x = no result shown. Unless noted, calls come from the whole dose curve; as a rule, active = well fitted inhibition curve with a large enough effect; inconclusive = small, poorly fitted or top-dose-only effect; inactive = flat fitted curve, though single readings scatter.
SMILES,D3 antag,IL-1B inflam inh,DRD3 agonist,DT40 TDP1 no CPT,TDP1 cell CPT,ClpP mod
COc1cccc(Nc2nc(C(N)CC(C)C)cs2)n1 (stereo not drawn),-12.5,u,-10.1,u,16.4µM*,0.4%
O=C(/C=C/c1ccc(F)cc1)c1cc(Br)ccc1O,2.4,-56.8*,0.7,-22.3%,-4.1%,x
CCOC(=O)CSc1nc2sc3c(c2c(=O)n1-c1ccc(OC)cc1)CCN(C)C3,-26.6,10.7,-10.5,u,u,-14.2%
Cc1ccc2nc(SCC(=O)Nc3ccccc3N3CCOCC3)c(C#N)cc2c1,-22.5,-2.8,0.8,3.26µM*,4.61µM*,-1.6%
COc1ccc(Cl)cc1NC(=O)Cn1nc(C(F)(F)F)c2c1CCCC2,x,x,5.6,u,u,1.1%
CC(C)(C)c1ccc(C(=O)Nc2ccc(S(N)(=O)=O)cc2)cc1,4.1,-76.1*,1.4,u,u,x
Cc1c(NC(=O)CN2c3ccccc3CC2C)c(=O)n(-c2ccccc2)n1C (stereo not drawn),3.8,0.0,0.8,-2.6%,3.1%,x
COc1ccc(OC)c(NC(=O)C(C)n2c(=O)cc(C)c3c(C)nn(-c4ccccc4)c32)c1 (stereo not drawn),x,x,2.7,-4.1%,-29.0%,-2.5%
Cc1cccn2cc(-c3ccccc3)nc12,0.2,7.0,-6.1,-26.8%,-10.1%,10µM*
CCOc1ccc(NC(=O)Nc2cccnc2)cc1,6.7,14.5,5.4,u,u,x
Cc1cc(=O)n2c3ccccc3n(CC(O)CN3CCC(C)CC3)c2c1C#N (stereo not drawn),-2.9,-16.4,-6.3,-44.3%,1.1%,35.5µM*
NC(=O)C1(Nc2ccc(-c3ccc(Cl)cc3)cc2)CCCC1,-7.4,4.8,-10.0,u,16.4µM*,u
O=C(Nc1ccc(S(=O)(=O)N2CCC(c3nc4ccccc4s3)CC2)cc1)c1ccccc1,x,x,-7.3,4.4%,3.3%,0.8%
CCCCN1CC[C@H]2C=CC[C@@H](C(=O)NC3CCCCC3)[C@H]2C1=O,x,x,x,u,u,2.8%
O=S(=O)(c1ccc(OCC(O)CN2CCN(c3ccccc3)CC2)cc1)N1CCOCC1 (stereo not drawn),0.0,10.3,43.3*,-29.7%,u,-2.3%
N#Cc1cc2cc3c(cc2nc1N1CCOCC1)OCO3,23.0,29.5,2.5,u,u,31.6µM*
COCC(=O)N1CCC2(CCCN(Cc3ccccc3)C2)CC1,x,x,x,0.0%,0.7%,x
CCOC(=O)c1c(CSc2nc(C)cc(C)c2C#N)n(C)c2cc(Br)c(OC(C)=O)cc12,-4.0,58.1,17.5,25.9µM*,u,-4.9%
CCOC(=O)c1c(C)c(C)n2c1NC(=O)C2,6.4,-22.4,4.9,-10.3%,u,-1.5%
CC1(C)S[C@@H]2[C@H](NC(=O)[C@H](N)c3ccccc3)C(=O)N2[C@H]1C(=O)OCOC(=O)[C@@H]1N2C(=O)C[C@H]2S(=O)(=O)C1(C)C,x,x,-4.2,1.5%,6.9%,x
CC(C)c1ccc(N2C=Nc3ccc(C(C)C)cc3C2)cc1,-0.4,-96.9*,10.9,u,u,-2.7%
Cc1cc(C)c(C)c(S(=O)(=O)Nc2ccccc2C(=O)NCCCN2CCOCC2)c1C,-16.4,-1.1,-1.1,u,u,3.3%
CCC(=O)N1CCc2cc(S(=O)(=O)N3CCCC3)ccc21,1.3,4.0,-2.5,-11.3%,-3.4%,-0.1%
Cc1ccc2ccc(C(Nc3ccccc3)c3ccc(Cl)cc3)c(O)c2n1 (stereo not drawn),-29.5,65.4,-22.8,3.26µM*,4.11µM*,0.5%
